In PubChem BioAssay AID1159580 (chemical genetic matrix, 2015):
Hit rate of the full screen: of about 5,500 compounds, about 2,000 (36%) were called active. About 18% were inconclusive and are not listed. No stated cut-off is given here; in the data, active means normalized growth mostly below about 0.91 (no sharp cut-off); inconclusive means no clear call, values can overlap the other calls; inactive means mostly above about 0.92. This is one part of the list.

Assay: chemical genetic growth profiling, strain panel (AID 1159580);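 further: tested at 20 µM; growth read once vehicle control cultures reached saturation at 30 °C; 1 = growth at the plate median or of vehicle wells; lower values mean less growth of the strain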
Details: growth OD

Measured: normalized growth

CC1(C)C2CC(=O)[C@]3(C)C(CC[C@@]4(C)[C@H](c5ccoc5)OC(=O)[C@H]5O[C@]543)[C@@]2(C)C=C[C@@H]1O (some centres not stated)
inactive: S. cerevisiae deletion strains, locus YBR021W, strain FUR4, active compounds read low 0.944 | S. cerevisiae deletion strains, locus YBR229C, strain ROT2, active compounds read low 1.02 | S. cerevisiae deletion strains, locus YCL029C, strain bik1, active compounds read low 1 | S. cerevisiae deletion strains, locus YDL035C, strain GPR1, active compounds read low 1.02 | S. cerevisiae deletion strains, locus YDL074C, strain BRE1, active compounds read low 1.01 | S. cerevisiae deletion strains, locus YDL101C, strain DUN1, active compounds read low 0.994 | S. cerevisiae deletion strains, locus YDL134C, strain PPH21, active compounds read low 0.982 | S. cerevisiae deletion strains, locus YDL185W, strain tfp1, active compounds read low 1.01 | S. cerevisiae deletion strains, locus YDL192W, strain arf1, active compounds read low 1.01 | S. cerevisiae deletion strains, locus YDR101C, strain arx1, active compounds read low 0.993 | S. cerevisiae deletion strains, locus YDR150W, strain NUM1, active compounds read low 1.01 | S. cerevisiae deletion strains, locus YDR162C, strain NBP2, active compounds read low 1.01 | S. cerevisiae deletion strains, locus YDR318W, strain mcm21, active compounds read low 0.99 | S. cerevisiae deletion strains, locus YDR388W, active compounds read low 1.01 | S. cerevisiae deletion strains, locus YDR502C, strain sam2, active compounds read low 0.967 | S. cerevisiae deletion strains, locus YEL061C, strain CIN8, active compounds read low 1.01 | S. cerevisiae deletion strains, locus YER110C, active compounds read low 0.986 | S. cerevisiae deletion strains, locus YER155C, strain BEM2, active compounds read low 1.01 | S. cerevisiae deletion strains, locus YER167W, strain BCK2, active compounds read low 1.02 | S. cerevisiae deletion strains, locus YGL078C, strain dbp3, active compounds read low 0.981 | S. cerevisiae deletion strains, locus YGL086W, strain mad1, active compounds read low 0.989 | S. cerevisiae deletion strains, locus YGL248W, strain PDE1, active compounds read low 0.998 | S. cerevisiae deletion strains, locus YGR135W, strain pre9, active compounds read low 0.931 | S. cerevisiae deletion strains, locus YGR252W, strain gcn5, active compounds read low 0.844 | S. cerevisiae deletion strains, locus YHR030C, strain SLT2, active compounds read low 1.02 | S. cerevisiae deletion strains, locus YHR079C, strain IRE1 (second series), active compounds read low 0.99 | S. cerevisiae deletion strains, locus YHR094C, strain hxt1, active compounds read low 0.999 | S. cerevisiae deletion strains, locus YHR129C, strain ARP1, active compounds read low 1.01 | S. cerevisiae deletion strains, locus YHR200W, strain rpn10, active compounds read low 0.975 | S. cerevisiae deletion strains, locus YIL066C, strain RNR3, active compounds read low 1.04 | S. cerevisiae deletion strains, locus YIL073C, strain SPO22, active compounds read low 1.02 | S. cerevisiae deletion strains, locus YIL125W, strain kgd1, active compounds read low 0.995 | S. cerevisiae deletion strains, locus YIR030C, strain dcg1, active compounds read low 0.996 | S. cerevisiae deletion strains, locus YJL095W, strain BCK1, active compounds read low 1 | S. cerevisiae deletion strains, locus YJL134W, strain LCB3, active compounds read low 1.01 | S. cerevisiae deletion strains, locus YJL168C, strain set2, active compounds read low 0.993 | S. cerevisiae deletion strains, locus YJL187C, strain SWE1 (second series), active compounds read low 0.981 | S. cerevisiae deletion strains, locus YJR043C, strain POL32, active compounds read low 1.03 | S. cerevisiae deletion strains, locus YKL009W, strain mrt4, active compounds read low 0.988 | S. cerevisiae deletion strains, locus YKL068W, active compounds read low 1.01 | S. cerevisiae deletion strains, locus YKL085W, strain MDH1 (second series), active compounds read low 1.01 | S. cerevisiae deletion strains, locus YKL085W, strain MDH1, active compounds read low 1.01 | S. cerevisiae deletion strains, locus YKR001C, strain vps1, active compounds read low 1 | S. cerevisiae deletion strains, locus YLR039C, strain RIC1, active compounds read low 1.18 | S. cerevisiae deletion strains, locus YLR058C, strain SHM2, active compounds read low 0.996 | S. cerevisiae deletion strains, locus YLR102C, strain apc9, active compounds read low 1 | S. cerevisiae deletion strains, locus YLR262C, strain YPT6, active compounds read low 1.16 | S. cerevisiae deletion strains, locus YLR268W, strain sec22, active compounds read low 1 | S. cerevisiae deletion strains, locus YLR330W, strain CHS5, active compounds read low 1 | S. cerevisiae deletion strains, locus YLR371W, strain rom2, active compounds read low 1.01 | S. cerevisiae deletion strains, locus YLR418C, strain cdc73, active compounds read low 0.936 | S. cerevisiae deletion strains, locus YML016C, strain PPZ1, active compounds read low 1.03 | S. cerevisiae deletion strains, locus YML032C, strain rad52, active compounds read low 0.998 | S. cerevisiae deletion strains, locus YML124C, strain tub3, active compounds read low 0.995 | S. cerevisiae deletion strains, locus YMR078C, strain ctf18, active compounds read low 0.998 | S. cerevisiae deletion strains, locus YMR223W, strain ubp8, active compounds read low 0.97 | S. cerevisiae deletion strains, locus YMR263W, strain SAP30, active compounds read low 0.986 | S. cerevisiae deletion strains, locus YMR307W, strain GAS1, active compounds read low 1.1 | S. cerevisiae deletion strains, locus YNL067W, strain RPL9B, active compounds read low 0.97 | S. cerevisiae deletion strains, locus YNL128W, strain TEP1, active compounds read low 1.02 | S. cerevisiae deletion strains, locus YNL233W, strain BNI4, active compounds read low 0.975 | S. cerevisiae deletion strains, locus YNL250W, strain rad50, active compounds read low 0.986 | S. cerevisiae deletion strains, locus YNL271C, strain bni1, active compounds read low 1 | S. cerevisiae deletion strains, locus YNL298W, strain CLA4, active compounds read low 1.01 | S. cerevisiae deletion strains, locus YNL307C, strain MCK1, active compounds read low 1 | S. cerevisiae deletion strains, locus YNL322C, strain KRE1, active compounds read low 1.01 | S. cerevisiae deletion strains, locus YNR052C, strain pop2, active compounds read low 0.967 | S. cerevisiae deletion strains, locus YOL012C, strain htz1 1.21 | S. cerevisiae deletion strains, locus YOL147C, strain pex11, active compounds read low 0.993 | S. cerevisiae deletion strains, locus YOR061W, strain CKA2, active compounds read low 1.02 | S. cerevisiae deletion strains, locus YOR069W, strain VPS5, active compounds read low 1 | S. cerevisiae deletion strains, locus YOR136W, strain idh2, active compounds read low 0.985 | S. cerevisiae deletion strains, locus YOR144C, strain elg1, active compounds read low 1 | S. cerevisiae deletion strains, locus YOR184W, strain ser1, active compounds read low 0.993 | S. cerevisiae deletion strains, locus YOR316C, strain cot1, active compounds read low 1.01 | S. cerevisiae deletion strains, locus YPL241C, strain CIN2, active compounds read low 1.01 | S. cerevisiae deletion strains, locus YPR119W, strain clb2, active compounds read low 0.997 | S. cerevisiae deletion strains, locus YPR141C, strain kar3, active compounds read low 1.01 | S. cerevisiae deletion strains, locus YPR163C, strain tif3, active compounds read low 0.987 | S. cerevisiae deletion strains, locus YPR167C, strain met16, active compounds read low 0.985 | S. cerevisiae deletion strains, strain wtn01, active compounds read low 0.998 | S. cerevisiae strains, strain wild type, active compounds read low 1.01
